HT1080 IDH1KD tx = qHTS for induction of synthetic lethality in tumor cells producing 2HG: qHTS for the HT-1080-IDH1KD cell line. AID 686971, 2013. Potency, µM (highest dose often 46.1 µM), for inactives: at the top dose activity, negative = toxicity, actives largely listed as cytotoxic. 360,000 compounds, 2% hits. HT-1080 IDH1 knockdown viability, ATP luminescence, 48 h;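 further: potency means the concentration at half of the fitted maximal effect; 0% = DMSO wells and -100% = cell-free medium wells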
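Viability of IDH1-knockdown HT-1080 fibrosarcoma cells was assessed by CellTiter-Glo after 48 h at 37 °C with titrated compound; concentration-effect curves were classified by fit quality and response size.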
uPA surface inh = qHTS for Inhibitors of Cell Surface uPA Generation. cell surface uPA generation assay, qHTS. AID 540303, 2011. Potency, µM (top dose mostly 38.3 µM), for inactives: top-dose activity change, negative = inhibition, hits mostly inhibitors. 330,000 compounds, 0.31% hits; active means well fitted inhibition curve with a large enough effect; inconclusive means small, poorly fitted or top-dose-only effect; inactive means no such curve, though single readings can be large or run the other way; tested in mouse RAW 264.7 cells; further: potency means the concentration at half of the fitted maximal effect; nearly all actives have a fitted effect of over 55% in size
TDP1 cell CPT = qHTS for Inhibitors of human tyrosyl-DNA phosphodiesterase 1 (TDP1): qHTS in cells in presence of CPT. chicken DT40 Tdp1-/-;hTDP1 cells + 20 nM CPT, ATP luminescence, 48 h. Potency, µM (doses to about 46.2 µM), for inactives: at the top dose activity change, negative = growth inhibition, actives largely listed as inhibitors. 420,000 compounds, 12% hits; further: potency means the concentration at half of the fitted maximal effect; nearly all actives have a fitted effect of over 55% in size
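Chicken DT40 Tdp1-/- cells complemented with human TDP1, 400 cells/well, exposed to compounds plus 20 nM camptothecin for at least 48 h at 37 C; viability read as ATP content by CellTiter-Glo luminescence.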
IL1B secr inh = qHTS for Inhibitors of Inflammasome Signaling: IL-1-beta AlphaLISA Primary Screen; THP-1 LPS/ATP IL-1B secretion, AlphaLISA, 16 h; active compounds read low; activity change, % at 57.5 µM; 360,000 compounds, 4.7% hits; in the data active means activity change below about -50%; inconclusive means mostly about -30% to -49%
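THP-1 cells pretreated 1 hr with compounds (up to 57.5 uM final), then stimulated with LPS (250 ng/mL final) plus ATP (1.25 mM final); secreted IL-1B measured by AlphaLISA after 16 hr, decreased signal indicating inhibition.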
DT40 TDP1 no CPT = qHTS for Inhibitors of human tyrosyl-DNA phosphodiesterase 1 (TDP1): qHTS in cells in absence of CPT. DT40 Tdp1-/- hTDP1 cells, no CPT, ATP luminescence, 48 h. Potency, µM (top dose mostly 46.2 µM), for inactives: top-dose activity change, negative = growth inhibition, hits mostly inhibitors. 420,000 compounds, 15% hits. AID 686978, 2013; further: potency means the concentration at half of the fitted maximal effect; nearly all actives have a fitted effect of over 55% in size
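Seeded 400 DT40-hTDP1 cells/well (vehicle DMSO, no 20 nM CPT); pinned compounds; ≥48 hr at 37 °C; CellTiter-Glo luminescence as viability measure.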
HT1080-NT tox = qHTS for induction of synthetic lethality in tumor cells producing 2HG: qHTS for the HT-1080-NT fibrosarcoma cell line. HT-1080-NT fibrosarcoma viability, CellTiter-Glo ATP luminescence, 48 h. Potency, µM (highest dose often 46.1 µM), for inactives: at the highest dose activity, negative = less viability, hits mostly cytotoxic. 360,000 compounds, 1.6% hits;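 further: NT is the 2HG producing partner of a matched IDH1 knockdown line; potency means the concentration at half of the fitted maximal effect; 0% = DMSO-treated cells and -100% = media-only wells without cells; nearly all actives have a fitted effect of over 55% in size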
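Viability by CellTiter-Glo luminescence after 48 h compound exposure at 37C of HT-1080-NT cells (750/well, RPMI, 5% FBS). % activity scaled between DMSO wells and medium-only wells, then curve-fitted and categorized by curve class.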
The depositor's hits bear a star; [ ] = remark or other dose. This is a sample that favours compounds with a hit; in the whole collection about 19% have one here. Unless noted, the call rests on the fitted dose curve; in most records, active means well fitted curve in the direction sought with a large enough effect; inconclusive means small, poorly fitted or top-dose-only effect, or another doubt; inactive means no such curve, though single readings can be large; an effect the other way counts as inactive or inconclusive. Unless noted, on the % scale 0 is the no-effect control and ±100 the full control effect.

Screening CCS(=O)(=O)Nc1ccc2c(c1)N(C(C)=O)c1ccccc1CC2 returned HT1080 IDH1KD tx 14%, uPA surface inh 2%, TDP1 cell CPT -20%, IL1B secr inh 0, DT40 TDP1 no CPT -9% and HT1080-NT tox 21%.
COC1CCCN(C(=O)c2ccc3nc(Cc4cccc(Cl)c4)oc3c2)C1 (configuration not stated) was read as HT1080 IDH1KD tx -9%, uPA surface inh -1%, TDP1 cell CPT -2%, IL1B secr inh 0, DT40 TDP1 no CPT inconclusive and HT1080-NT tox -3%.
For CC1CN(S(=O)(=O)c2ccc(C(=O)Nc3ccc(S(=O)(=O)N4CCOCC4)cc3)cc2)CC(C)O1 (configuration not stated) the results were HT1080 IDH1KD tx -1%, uPA surface inh 0%, TDP1 cell CPT inconclusive, IL1B secr inh inactive, DT40 TDP1 no CPT 13µM* and HT1080-NT tox -5%.
`O=c1oc2ccccc2c(O)c1/C=C1\C=Nc2ccccc21` gave HT1080 IDH1KD tx 26µM*, uPA surface inh 0%, TDP1 cell CPT 8.2µM*, IL1B secr inh -108*, DT40 TDP1 no CPT 7.3µM* and HT1080-NT tox inconclusive.
COc1cc(/C=C2/SC(=S)N(CC(=O)O)C2=O)ccc1OC(=O)c1ccco1 was read as HT1080 IDH1KD tx 5%, uPA surface inh 1%, TDP1 cell CPT -1%, IL1B secr inh -2, DT40 TDP1 no CPT -2% and HT1080-NT tox 2%.
Screening C[C@@H](C(=O)NCc1ccccc1)[C@@H]1C[C@@]1(C)[C@@H](NC(=O)OCc1ccccc1)c1ccccc1 returned HT1080 IDH1KD tx -6%, uPA surface inh -20%, TDP1 cell CPT 16µM*, IL1B secr inh -57*, DT40 TDP1 no CPT inconclusive and HT1080-NT tox 0%.
`COc1ccc(OC)c(N(CC(=O)Nc2ccc3c(c2)OCO3)S(=O)(=O)c2ccccc2)c1` gave HT1080 IDH1KD tx -13%, uPA surface inh 3%, TDP1 cell CPT 26µM*, IL1B secr inh -17, DT40 TDP1 no CPT inconclusive and HT1080-NT tox -10%.
Screening Cc1nnc2c3ccccc3nc(Nc3ccc(F)cc3Cl)n12 returned TDP1 cell CPT -19% and DT40 TDP1 no CPT -28%.
`CCOc1ccc(OCC)c(NC(=O)Cn2ncc3c4ccccc4n(Cc4ccccc4)c3c2=O)c1` gave TDP1 cell CPT -9% and DT40 TDP1 no CPT -22%.
`CSCCC(C(=O)Nc1c(C)cccc1C)n1c(-c2cc(C)cs2)nc2ccccc21` (configuration not stated) gave HT1080 IDH1KD tx -1%, TDP1 cell CPT inconclusive, IL1B secr inh -11, DT40 TDP1 no CPT inconclusive and HT1080-NT tox 0%.
Cc1cccc(C)c1Nc1ncccc1C(=O)O was read as TDP1 cell CPT -8% and DT40 TDP1 no CPT -8%.
For O=C1C(Cc2ccc(O)cc2)NC(=S)N1C1CCCCC1 (configuration not stated) the results were HT1080 IDH1KD tx -12%, uPA surface inh 3%, TDP1 cell CPT -20%, IL1B secr inh 9, DT40 TDP1 no CPT -24% and HT1080-NT tox -21%.
For CCn1c2ccc(C)cc2c2nnc(NN)nc21 the results were HT1080 IDH1KD tx -17%, uPA surface inh -4%, TDP1 cell CPT 18µM*, IL1B secr inh -9, DT40 TDP1 no CPT 9.2µM* and HT1080-NT tox -5%.

Screening data: PubChem, National Center for Advancing Translational Sciences (NCATS)
